Out of some 400,000 compounds screened, about 13,000 (3.2%) were called active. Not shown: some 18% with an inconclusive outcome. Calls come from the whole dose curve; as a rule, active = well fitted cell-killing curve with a large enough effect; inconclusive = small, poorly fitted or top-dose-only effect, or effect the other way; inactive = flat fitted curve, though single readings scatter. The entries come from a sample that favours actives as a whole. Where a call stands in place of a potency, no number is given.
Experiment: qHTS assay for MDR1-selective chemotherapeutics: Primary screen using the drug-selected MDR subline cells KB-V1; note: nearly all actives have a fitted effect of over 60% in size
Settings: KB-V1 MDR cells viability, CellTiter-Glo, 72 h; series mostly up to 46.1 µM
Text: A prime difficulty in effectively treating cancer is the development of cellular resistance to multiple structurally unrelated anticancer drugs, a phenomenon known as multidrug resistance (MDR). […] Numerous strategies to overcome P-gp-mediated MDR have been explored, including the design of drugs that evade recognition and efflux, and development of inhibitors to block efflux and restore drug accumulation. […] An alternative approach is to exploit resistance by identifying drugs that target MDR cells over the non-resistant parental cells from which they were selected. […] The development of MDR1-selective agents represents a new strategy for resolving multidrug resistance, as it remains a long-standing clinical challenge for cancer chemotherapy.
Our goal is to identify compounds that selectively kill P-gp-expressing MDR cells. We will identify MDR1-selective compounds by comparing toxicity of compounds in the screening library against parental, drug-naive (KB-3-1) adenocarcinoma cells as well as their drug-selected MDR sub-line (KB-V1). The differential toxicity of compounds against these two cell lines will be used to identify MDR1-selective compounds, whose cytotoxicity is potentiated, rather than diminished, by P-gp expression. This assay will be utilized to conduct a quantitative high-throughput screen (qHTS) in collaboration with the NIH Chemical Genomics Center to identify selective agents, and probe hits arising from the screen will be validated using secondary assays and characterized through a well-established follow-up research program. This screen was run against the entire NCGC library collection of about 400,000 compounds.
NIH Molecular Libraries Probe Production Network [MLPCN]
NIH Chemical Genomics Center [NCGC]
PI: Michael Gottesman, National Cancer Institute, NIH
Briefly, 5 microL of media containing either KB-V1 cells (columns 1-2, 4-48) are dispensed into Greiner white, treated solid-bottom 1536-well assay plates (media-only control is added to column 3). Compounds are then transferred via Kalypsys pin tool equipped with 1536-pin array (10 nL slotted pins, V&P Scientific, San Diego, CA). Following addition of compound, the plates are incubated at 37 degrees C for 72 hours. CellTiter-Glo (2.5 µL/well) is then added, and the plates are read in a ViewLux reader (Perkin-Elmer, clear luminescence filter, 1 second exposure, 1x binning) following a 10 minute incubation. All cells are dispensed in DMEM phenol-red free media containing 10% FBS.
Library plates were screened starting from the lowest and proceeding to the highest concentration. Vehicle-only plates, with DMSO being pin-transferred to columns 5-48, will be inserted uniformly at the beginning and the end of each library in order to monitor and record any shifts in the background, which can be affected by reagent dispensers or loss in enzyme activity over time. Screening data will be corrected, normalized, and concentration-effect relationships will be derived by using publicly-available NCGC, NCATS curve fitting algorithms (http://ncgc.nih.gov/pub/openhts).
Potency is the fitted concentration of half-maximal effect.

SMILES | Potency
CN1OC[C@@H]2CN(S(=O)(=O)c3cccc(C(F)(F)F)c3)[C@H](c3ccc(-c4cc5ccccc5o4)cc3)C[C@@H]21 | inactive
Cc1ccc(NC(=O)CC2C(=O)N(Cc3ccccc3)C(=S)N2NC(=O)c2cccc(F)c2)c(C)c1 (configuration not stated) | 4.11 µM (active)
CCOC(=O)[C@]12CCC=C1N(Cc1cccc3ccccc13)C(=O)[C@H](CC(=O)NCc1cccc(C(F)(F)F)c1)C2 | 20.6 µM (active)
SCc1nc2ccc(Cl)cc2[nH]1 | inactive
COc1ccc(NC(=O)N(C)C[C@@H]2OCc3cn(nn3)CCCC(=O)N([C@H](C)CO)C[C@H]2C)c(OC)c1 | inactive
CC(=O)NC(c1cccc(F)c1)c1nc(-c2cccc(F)c2)cs1 (configuration not stated) | inactive
CCCCNC(=O)C1CCCN(c2nnc(C)c3c(C)n(-c4ccc(Cl)cc4)nc23)C1 (configuration not stated) | inactive
Cc1ccc(OCCSc2nc(-c3cccs3)nc3cc(=O)[nH]n23)cc1Cl | inactive
O=C(/C=C/[C@H]1O[C@@H](n2ccc(=O)[nH]c2=O)[C@H](O)[C@@H]1O)NCc1ccccn1 | inactive
COC(=O)c1ccc(CSc2nc3ccccc3c(=O)n2-c2cccc(OC)c2)o1 | inactive
CCOc1ccc(Cl)cc1-c1cc(C(=O)NCc2cccs2)[nH]n1 | inactive
CCOc1ccccc1N(CC)C(=O)Nc1cn(C)c(=O)c2ccccc12 | inactive
COCCNc1nc(N)c([N+](=O)[O-])c(N2CCCCCC2)n1 | inactive
Cc1cccc2cc(CN(Cc3nnnn3Cc3ccccc3)C3CCCC3)c(=O)[nH]c12 | 20.6 µM (active)
CN(CC(=O)NNC(=O)CNC(=O)c1ccccc1Cl)S(=O)(=O)c1ccc(Cl)cc1 | inactive
Cc1cccc(CN2CCN(C3CN(Cc4cn(Cc5ccccc5F)nn4)S(=O)(=O)C3)CC2)c1 (configuration not stated) | inactive
O=C(NNS(=O)(=O)c1ccc(Cl)cc1)C1CCN(Cc2ccccc2)CC1 | inactive
O=C(Nc1cccc(S(=O)(=O)N2CCCCC2)c1)c1ccc2c(c1)OCO2 | 3.26 µM (active)
COc1ccc(NC(=O)c2ccco2)cc1NC(=O)COc1ccc(C)c(C)c1 | inactive
Cc1cccc2cc(CN(C(=O)c3cccs3)c3ccccc3)c(=O)[nH]c12 | 23.1 µM (active)
Cc1ccc(S(=O)(=O)N2CCOCC2)cc1NC(=O)c1ccncc1 | inactive
Oc1[nH]c2ccccc2c1N=Nc1c(F)c(F)c(F)c(F)c1F | inactive
COC(=O)c1ccc(C(=O)OC)c(NC(=S)N2CCCCC2)c1 | inactive
CCOC(=O)c1cnc(SCC(=O)NCc2ccco2)nc1N | inactive
Cc1ccc(CC2(C)C(=O)Nc3ccc(OC(F)(F)F)cc32)cc1 (configuration not stated) | inactive

SMILES | Potency
Cc1ccc(O)c(CNc2nc3ccccc3n2C)c1 | 16.4 µM (active)
O=C(Nc1ccc(F)cc1)c1ccc(S(=O)(=O)NCc2cccnc2)cc1 | inactive
CCn1c(C)c(C)c2cc(C(=O)N3CCN(c4cccc(C)c4C)CC3)ccc21 | inactive
Cc1noc(C)c1C(=O)Nc1ccccn1 | inactive
CCOC(=O)/C(=C\c1ccc([N+](=O)[O-])cc1)C(=O)c1cc(C(C)=O)c(Nc2ccccc2)s1 | 8.2 µM (active)
O=C(Nc1ccc(Cl)cc1)Nc1ccc(C(=O)N2CCOCC2)cc1 | inactive
CC1CC(=O)Nc2ccccc2N1S(=O)(=O)c1cccs1 (configuration not stated) | inactive
Cc1ccc(Nc2nnc(SCC(=O)c3cc4ccccc4o3)s2)cc1C | 20.6 µM (active)
O=C(C[C@H]1C[C@@H]2c3cc(NC(=O)C4CCC4)ccc3O[C@@H]2[C@H](CO)O1)NC1CCCCC1 | inactive
Cc1ccc2nc(-c3ccc(O)cc3)c(Nc3ccc4c(c3)OCO4)n2c1 | inactive
O=C(NCCc1cccc(F)c1)C1CC(O)CN1C(=O)Nc1ccccc1 (configuration not stated) | inactive
CS(=O)(=O)c1ccc2nc(NC(=O)c3ccc(Cl)nc3)sc2c1 | inactive
CCC1CCCCN1CCNS(=O)(=O)c1ccc2c(c1)CCN2C(C)=O (configuration not stated) | inactive
CCOc1cc(-c2nc3cc(C)ccn3c2NCC2CCCO2)ccc1O (configuration not stated) | 2.59 µM (active)
O=C(CSc1ccccc1)Nc1cccc(S(=O)(=O)N2CCOCC2)c1 | inactive
COc1ccc(-c2nn(-c3ccccc3)cc2/C=N/Nc2ccccn2)cc1OC | 3.66 µM (active)
CC(C)n1ncc2c(C(=O)N3CCN(Cc4cccs4)CC3)cc(C3CC3)nc21 | inactive
COc1cc(C(=O)Nc2ccc(OCc3cc(=O)n4cc(C)sc4n3)cc2)cc(OC)c1OC | inactive
C/C(=C\c1ccccc1)C1NC(=O)c2c(sc3c2CCCC3)N1 (configuration not stated) | inactive
O=C(Nc1nnc(CCc2ccccc2)s1)C1CCCO1 (configuration not stated) | inactive
O=C(NCC(F)(F)F)c1ccc(S(=O)(=O)NCCc2ccc3c(c2)OCCO3)cc1 | inactive
CCOc1ccc(NC(=O)c2cc3c(=O)n(Cc4cccs4)ccc3nc2C)cc1 | inactive
O=C(Nc1cccc(OCC(=O)N2CCOCC2)c1)C1CCCCC1 | inactive
COc1ccc(C(=O)N2CC3(C)CC2CC(C)(C)C3)cc1OC (configuration not stated) | 23.1 µM (active)
O=C(Nc1cccc(Cl)c1)c1csnn1 | inactive

SMILES | Potency
N#CCSc1nc2c(c(=O)n1Cc1ccccc1)C1(CCCC1)Cc1ccccc1-2 | inactive
Cc1nc2ccccc2c(=O)n1NC(=O)c1ccccc1 | inactive
CCOC(=O)c1c(C)[nH]c(C)c1S(=O)(=O)N1CCCC(C(=O)NCc2ccccc2Cl)C1 (configuration not stated) | inactive
Cc1cccc(NC(=O)CN2CCCN(S(=O)(=O)c3ccc(Br)s3)CC2)c1 | inactive
Cc1cccc(Nc2nc(C)nc(N)c2S(=O)(=O)c2ccccc2)c1 | inactive
CCOC(=O)C1(C)CCCN(C(=O)c2ccc(F)c(Cl)c2)C1 (configuration not stated) | inactive
CC(=O)c1c(C)[nH]c(C(=O)COC(=O)c2cccc(S(=O)(=O)N(C)c3ccccc3)c2)c1C | 11.6 µM (active)
CN(CC(=O)Nc1ccc(F)cc1)CC(=O)Nc1ccc(Cl)c(S(=O)(=O)N2CCOCC2)c1 | inactive
CCC(c1nnnn1Cc1ccccc1)N(Cc1cc2cc(OC)ccc2[nH]c1=O)CC1CCCO1 (configuration not stated) | inactive
COc1ccccc1CNC(=O)c1ccccc1NC(=O)c1nsc2ccccc12 | inactive
CCOC(=O)C1=C(C)Nc2nc3ccccc3n2C1c1cccs1 (configuration not stated) | 3.26 µM (active)
O=C(c1cc(C2CCCCN2S(=O)(=O)c2ccccc2)on1)N1CCOCC1 (configuration not stated) | inactive
O=C(C(=O)N1CCN(c2ccccc2)CC1)c1ccc2c(c1)OCO2 | inactive
OCCc1ccc(NCCc2ccco2)cc1 | inactive
NC(=O)Nc1ccc(/C=C/c2ccnc3ccccc23)cc1 | inactive
O=C(c1ccccc1)c1cc(-c2ccccn2)c(N2CCOCC2)s1 | 8.2 µM (active)
CCCCCNC(=O)c1cccnc1SCC(=O)Nc1ccccc1OC | 6.51 µM (active)
CCCCOC(=O)c1ccc(NC(c2ccc(C)cc2)P(=O)(OC)OC)cc1 (configuration not stated) | inactive
COc1ccccc1CNC(=O)NCc1noc2ccc(C)cc12 | inactive
Cc1nc(SCC(=O)N2CC(=O)Nc3ccccc32)c2c(C)c(C)sc2n1 | inactive
CCc1nc2ccc(C(=O)N(C)Cc3ccco3)cn2c1N(C)C(=O)Cc1ccccc1 | inactive
O=C1c2ccccc2-c2ccccc2NC1O (configuration not stated) | inactive
O=C(O)c1ccccc1-c1cccc2nncn12 | inactive
Cc1ccc(OCCSc2nc3ccc(NC(=O)COc4ccc(C)cc4)cc3s2)cc1 | inactive
O=C(Nc1ccc(F)cc1)Nc1nnc([C@H]2C[C@H](O)[C@@H](CO)O2)s1 | inactive

SMILES | Potency
Cc1cc(C)cc(Nc2ncnc3onc(-c4ccc(F)cc4)c23)c1 | inactive
Cc1ccc(S(=O)(=O)N(c2cccc(C)c2)C2CCS(=O)(=O)C2)cc1 (configuration not stated) | 16.4 µM (active)
CC(=O)NCCn1c(SCC(=O)Nc2ccc(C)cc2)nc2ccccc2c1=O | inactive
CCS(=O)(=O)c1nc(S(=O)(=O)c2ccc(C)cc2)c(NCc2ccc(Cl)cc2)s1 | inactive
Cc1ccc(O)c(NC(=O)c2cc(-c3ccc(F)cc3)no2)c1 | inactive
Cc1nc(Cl)cc(N/N=C/c2ccccc2)n1 | inactive
COc1cccc(NC(=O)C2(C)CCN2C(=O)CCC2CCCC2)c1 (configuration not stated) | inactive
Cc1cccc(-n2c(SCC(N)=O)nc3c(oc4ccccc43)c2=O)c1 | inactive
Cc1ccc(S(=O)(=O)N2CCN(c3ccccc3)CC2)cc1C | inactive
COC(=O)c1cc(C(=O)OC)cc(N2C(=O)CC(N3CCN(c4ccccc4)CC3)C2=O)c1 (configuration not stated) | inactive
Cc1c(Nc2cc(N3CCCC(C)C3)c3nonc3c2[N+](=O)[O-])c(=O)n(-c2ccccc2)n1C (configuration not stated) | inactive
Clc1ccc(-c2nnc(SCc3nc4ccccc4s3)o2)cc1 | inactive
CC1C(=O)N(Cc2cn(Cc3ccco3)nn2)CCS(=O)(=O)N1Cc1ccc(-c2cccc(CO)c2)cc1 (configuration not stated) | inactive
CCCCCc1c(-c2ccc(OC)c(OC)c2)ncn1CCc1ccccc1OC | 14.6 µM (active)
C/C(CC(=O)NCc1ccc(Cl)cc1)=N\NC(=O)COc1ccc(C)cc1Br | 8.2 µM (active)
FC(F)(F)c1cccc(Nc2ncnc3ccccc23)c1 | 18.4 µM (active)
CC1=C(C(=O)N2CCOCC2)CC(CC(=O)NCCCN(C)C)C(=O)N1Cc1ccc(C(C)(C)C)cc1 (configuration not stated) | inactive
CC(C)(C)C(=O)CSc1nc2ccccc2o1 | inactive
CCCCN1C[C@H](c2ccc(Br)cc2)[C@@H](CC(=O)Nc2ccc(Br)cc2)C1=O | inactive
CCOC(=O)C1(C)CCCN(C(=O)c2cccc(Cl)c2)C1 (configuration not stated) | inactive
O=C(CSc1ncn[nH]1)Nc1nc2c(F)c(F)c(F)cc2s1 | inactive
Cc1cccc(-n2ncc(C(=O)N3CCN(c4ccc(Cl)cc4)CC3)c2C2CCN(C(=O)OC(C)(C)C)CC2)c1 | inactive
